This experiment has as its target furin, P09958. Kind of experiment: furin cleavage Z-score vs untreated control; higher = more cleavage, active = 3.5 or more, inactive = 1 or less, 8 variable residues between constant flanks. A digest of the protocol:
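Furin cleavage was scored on 8-mer peptides joined to a cDNA oligonucleotide and bound to magnetic beads at the N-terminus. Digestion with purified furin (1:10 enzyme:substrate, 0.01 ml, 50 mM HEPES pH 7.5, CaCl2, NaCl) lasted 7.5, 15 or 30 min. Freed DNA was tagged with adapters by PCR, sequenced and counted; the cleavage Z-score is the lowess-adjusted log count versus furin-free reactions, scaled by median absolute deviation.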

Some of the results follow. How many sequences the whole screen found active is unknown.

Chain of furin, P09958 (P09958 whole entry): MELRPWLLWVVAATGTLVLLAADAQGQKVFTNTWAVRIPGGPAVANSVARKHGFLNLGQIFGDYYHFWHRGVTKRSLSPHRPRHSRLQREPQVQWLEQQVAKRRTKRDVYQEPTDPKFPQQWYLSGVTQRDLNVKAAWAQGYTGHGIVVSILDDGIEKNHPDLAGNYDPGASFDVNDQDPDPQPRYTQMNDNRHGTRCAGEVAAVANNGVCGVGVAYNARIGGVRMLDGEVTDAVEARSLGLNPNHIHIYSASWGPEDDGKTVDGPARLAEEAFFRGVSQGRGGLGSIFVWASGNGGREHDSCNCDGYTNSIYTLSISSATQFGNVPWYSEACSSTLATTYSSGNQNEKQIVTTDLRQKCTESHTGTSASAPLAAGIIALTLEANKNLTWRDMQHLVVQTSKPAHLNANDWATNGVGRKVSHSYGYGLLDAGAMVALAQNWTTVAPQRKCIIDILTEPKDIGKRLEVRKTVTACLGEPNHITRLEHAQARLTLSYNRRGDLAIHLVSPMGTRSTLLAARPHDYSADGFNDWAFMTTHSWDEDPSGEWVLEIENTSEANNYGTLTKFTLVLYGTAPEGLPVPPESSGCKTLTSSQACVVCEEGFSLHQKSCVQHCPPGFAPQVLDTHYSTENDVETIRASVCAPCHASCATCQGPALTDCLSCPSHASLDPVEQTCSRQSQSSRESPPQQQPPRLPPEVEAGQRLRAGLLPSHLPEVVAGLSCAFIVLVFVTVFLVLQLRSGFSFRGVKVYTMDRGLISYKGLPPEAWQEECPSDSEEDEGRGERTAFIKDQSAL

Take CAYCLRKRRMAGNASASA [FS-1664]: the “furin cleavage Z-score” value runs as follows: (7.5 min) 8.61 (active); (15 min) 9.15 (active); (30 min) 7.84 (active).
Consider CAQGCRKDRGAGNASASA [FS-77], for which the “furin cleavage Z-score” value (7.5 min) is -1.71 (inactive), the “furin cleavage Z-score” value (15 min) was 0.374 (inactive) and the “furin cleavage Z-score” value (30 min) was -0.248 (inactive).
As for CAACLRKLGVAGNASASA [HC1614], the “furin cleavage Z-score” value (7.5 min) is -0.73 (inactive), the “furin cleavage Z-score” value (15 min) was -0.95 (inactive) and the “furin cleavage Z-score” value (30 min) came out at 1.04.
The corresponding values for CASWERPRRPAGNASASA [FS-876] are -1.15 (inactive), -0.626 (inactive) and 0.927 (inactive).
Turning to CALKRRDRRMAGNASASA [FS-1227], the “furin cleavage Z-score” value by setting is: (7.5 min) 12 (active); (15 min) 13.4 (active); (30 min) 10.3 (active).
Turning to CATKKRPRRMAGNASASA [FS-1171], the “furin cleavage Z-score” value is, setting by setting: (7.5 min) 7.17 (active); (15 min) 8.34 (active); (30 min) 8.69 (active).
Consider CAYCLSTGCVAGNASASA [HC997], for which the “furin cleavage Z-score” value (7.5 min) is -1.15 (inactive), the “furin cleavage Z-score” value (15 min) was 0.0405 (inactive) and the “furin cleavage Z-score” value (30 min) was -1.03 (inactive).
The corresponding values for CAYPNRPDRPAGNASASA [FS-110] are -0.325 (inactive), 0.955 (inactive) and 0.00762 (inactive).
The corresponding values for CAWGRRKARMAGNASASA [FS-1437] are 8.17 (active), 11.8 (active) and 9.74 (active).
For the sequence CAFERRSFETAGNASASA [FS-2390], the “furin cleavage Z-score” value is, setting by setting: (7.5 min) -1.51 (inactive); (15 min) -1.58 (inactive); (30 min) -0.598 (inactive).
As for CAGMVSKGWRAGNASASA [HC669], the “furin cleavage Z-score” value runs as follows: (7.5 min) -0.876 (inactive); (15 min) 0.139 (inactive); (30 min) -1.14 (inactive).
Consider CAVIIKLGALAGNASASA [HC629], for which the “furin cleavage Z-score” value reads like this: (7.5 min) 0.217 (inactive); (15 min) -0.103 (inactive); (30 min) 0.349 (inactive).
In the case of CASWPCSAHLAGNASASA [HC2488], the “furin cleavage Z-score” value by setting is: (7.5 min) 0.993 (inactive); (15 min) 0.675 (inactive); (30 min) 1.37.
The corresponding values for CADSEVVTSTAGNASASA [HC2297] are -0.913 (inactive), 1.6 and 0.0245 (inactive).
As to CAYLVTRHADAGNASASA [HC726], the “furin cleavage Z-score” value by setting is: (7.5 min) -0.934 (inactive); (15 min) -0.697 (inactive); (30 min) -0.629 (inactive).
Turning to CAMLKRFARMAGNASASA [FS-1036], the “furin cleavage Z-score” value (7.5 min) was 9.66 (active), the “furin cleavage Z-score” value (15 min) is 12.7 (active) and the “furin cleavage Z-score” value (30 min) is 9.59 (active).
Regarding CAAKRRPRRMAGNASASA [FS-1302], the “furin cleavage Z-score” value by setting is: (7.5 min) 7.77 (active); (15 min) 7.84 (active); (30 min) 6.56 (active).
As for CAYPPKPCGIAGNASASA [HC405], the “furin cleavage Z-score” value is -0.254 (inactive) (7.5 min), 1.24 (15 min) and -0.00218 (inactive) (30 min).
The corresponding values for CAMEECTQHLAGNASASA [HC36] are 1.8, 0.851 (inactive) and 0.876 (inactive).
The corresponding values for CAAAQLAAPGAGNASASA [HC1069] are 0.864 (inactive), -0.982 (inactive) and -0.549 (inactive).
In the case of CAAVCCSMSYAGNASASA [HC1983], the “furin cleavage Z-score” value is, setting by setting: (7.5 min) -0.929 (inactive); (15 min) -0.792 (inactive); (30 min) 0.279 (inactive).
The corresponding values for CARSQRSEERAGNASASA [FS-2813] are -1.38 (inactive), -0.785 (inactive) and 0.605 (inactive).
For the sequence CARTRREAPRAGNASASA [FS-2096], the “furin cleavage Z-score” value reads like this: (7.5 min) 11.6 (active); (15 min) 11.4 (active); (30 min) 9.47 (active).
As to CARTRRYTLFAGNASASA [FS-2191], the “furin cleavage Z-score” value (7.5 min) was determined as 2.37, the “furin cleavage Z-score” value (15 min) is 3.82 (active) and the “furin cleavage Z-score” value (30 min) is 4.23 (active).
The corresponding values for CARSRRSEERAGNASASA [FS-3237] are 6.2 (active), 7.41 (active) and 5.66 (active).
Regarding CARTRRYYLSAGNASASA [FS-3112], the “furin cleavage Z-score” value is, setting by setting: (7.5 min) -0.7 (inactive); (15 min) 2.33; (30 min) 1.85.
On to CARTRRPGEPAGNASASA [FS-2835], for which the “furin cleavage Z-score” value runs as follows: (7.5 min) -0.179 (inactive); (15 min) 0.383 (inactive); (30 min) 0.174 (inactive).
Regarding CARFRRQDVRAGNASASA [FS-2665], the “furin cleavage Z-score” value was 3.01 (7.5 min), 3.49 (15 min) and 4.11 (active) (30 min).
CARSRRLQQRAGNASASA [FS-2090]: the “furin cleavage Z-score” value reads like this: (7.5 min) -1.41 (inactive); (15 min) -1.28 (inactive); (30 min) -0.156 (inactive).
The corresponding values for CAAETTVRLRAGNASASA [HC927] are 0.749 (inactive), -0.382 (inactive) and 0.0108 (inactive).
For CARCVRICSKAGNASASA [FS-2899], the “furin cleavage Z-score” value was 1.54 (7.5 min), -0.229 (inactive) (15 min) and -0.326 (inactive) (30 min).
Take CASYPCSAHLAGNASASA [HC2489]: the “furin cleavage Z-score” value was 0.414 (inactive) (7.5 min), -1.17 (inactive) (15 min) and 1.74 (30 min).
For the sequence CATFALWRVSAGNASASA [HC1200], the “furin cleavage Z-score” value is, setting by setting: (7.5 min) -1.06 (inactive); (15 min) -0.9 (inactive); (30 min) -0.368 (inactive).
On to CAVLCCSMSYAGNASASA [HC2005], for which the “furin cleavage Z-score” value by setting is: (7.5 min) 0.0781 (inactive); (15 min) 1.47; (30 min) 0.67 (inactive).
On to CARRFRSVPRAGNASASA [FS-2369], for which the “furin cleavage Z-score” value is -0.464 (inactive) (7.5 min), 0.0993 (inactive) (15 min) and 0.454 (inactive) (30 min).
The corresponding values for CARERRSEEPAGNASASA [FS-1890] are -0.884 (inactive), 3.45 and 0.678 (inactive).
The corresponding values for CARFRKAYKPAGNASASA [FS-2926] are 0.349 (inactive), -0.617 (inactive) and -0.661 (inactive).
For CATFHKAEYRAGNASASA [EK4], the “furin cleavage Z-score” value (7.5 min) is -1.71 (inactive), the “furin cleavage Z-score” value (15 min) is -2.3 (inactive) and the “furin cleavage Z-score” value (30 min) was -0.599 (inactive).
The corresponding values for CARFRRSVPRAGNASASA [FS-2667] are 8.62 (active), 7.98 (active) and 7.02 (active).
Regarding CARFYRYMGRAGNASASA [FS-2141], the “furin cleavage Z-score” value is, setting by setting: (7.5 min) 0.0635 (inactive); (15 min) 0.964 (inactive); (30 min) -0.333 (inactive).
Turning to CADFVRSITPAGNASASA [FS-1878], the “furin cleavage Z-score” value runs as follows: (7.5 min) -0.721 (inactive); (15 min) -0.817 (inactive); (30 min) -2.11 (inactive).
As for CARSRRQDVRAGNASASA [FS-2818], the “furin cleavage Z-score” value is, setting by setting: (7.5 min) 1.35; (15 min) 3.52 (active); (30 min) 2.66.
Turning to CARSRRRSGRAGNASASA [FS-3094], the “furin cleavage Z-score” value by setting is: (7.5 min) 1.03; (15 min) 0.486 (inactive); (30 min) 1.5.
The corresponding values for CARFRRAANRAGNASASA [FS-1702] are 7.75 (active), 10.5 (active) and 7.34 (active).
The corresponding values for CARFRRSETPAGNASASA [FS-1854] are 6.5 (active), 5.93 (active) and 5.18 (active).

(Values after the supplement of paper PMC3545927.)
